# PubChem BioAssay AID602314 (ICCB-Longwood Screening Facility, Harvard Medical School, 2012)
# Out of some 84,000 compounds screened, about 110 (0.13%) were called active. Cut-off read from the data, not from the text of the source: active = inhibition above about 30% (passing the limit was not always enough); inactive = the rest. This excerpt belongs to a sample that is enriched for actives.
# System: MgrA (MarR family transcriptional regulator), Staphylococcus aureus Newman
# Assay: S. aureus MgrA activity modulators, primary screen, biochemical, S. aureus Newman, fluorescence polarization (AID 602314);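 note: 0% = protein plus DNA without compound and 100% = DNA alone without protein; higher means less MgrA bound to DNA so lower polarization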
# Conditions: MgrA-DNA binding, hits give high values, concentration not given here
row,SMILES,inhibition
1,NC(=O)c1ccccc1N=Cc1ccc2ccccc2c1,-2.2% (inactive)
2,COC(=O)c1sc(-c2ccc(Cl)cc2)cc1NC(=O)c1ccc2nsnc2c1,-0.8% (inactive)
3,Cc1onc(-c2ccccc2)c1C(=O)N=C(N)c1ccc(Cl)cc1,-1.9% (inactive)
4,Cn1c(SCC(=O)Nc2ccc(C(F)(F)F)cc2)nnc1-c1ccc2nonc2c1,-0.1% (inactive)
5,CCNc1sc(C(=O)OC)c(N)c1C#N,0.25% (inactive)
6,N#CC(=C1C(=O)c2ccccc2C1=O)c1nc2ccccc2[nH]1,59.7% (active)
7,Cc1c(CN2CCCCC2)c(O)n(CCO)c(=O)c1C#N,-3.25% (inactive)
8,CC1(C)CC(CC#N)(c2ccccc2)CCO1 (configuration not stated),-1.15% (inactive)
9,Cc1ccc(-c2noc(CN(C)C(=O)Nc3ccc(Cl)cc3)n2)cc1,0.05% (inactive)
10,COc1ccc(Cl)c2c1NC(c1ccncc1)C1CC=CC21 (configuration not stated),0% (inactive)
11,COc1ccc(CC(NC(C)=O)C(=O)O)c(Cl)c1OC (configuration not stated),-0.7% (inactive)
12,CN(Cc1ccccc1)C(=O)c1cccc(-c2nnc(-c3ccccc3)o2)c1,1.3% (inactive)
13,N=C1/C(=C\c2cccn2-c2ccc3ccccc3c2)C(=O)N=C2SC=NN12,4.5% (inactive)
14,N#C/C(=C\C=C\c1ccccc1)c1nc2ccccc2[nH]1,9.2% (inactive)
15,Cc1ccccc1CNCc1cccs1,-3.4% (inactive)
16,NC(=S)C1(c2ccc(Cl)cc2Cl)CC1,-0.5% (inactive)
17,CCOC(=O)C1=C(C)N(C)C(C)=C(C(=O)OCC)C1c1ccccc1F,-0.1% (inactive)
18,CN(C)c1ncnc2nc[nH]c12,0.75% (inactive)
19,CC(C)(C)C/C(=N/O)c1ccccc1,0.2% (inactive)
20,OC1(C(F)(F)F)CC(c2ccccc2)=NN1c1cccc2cccnc12 (configuration not stated),-1.3% (inactive)
21,O=[N+]([O-])c1cc(C(F)(F)F)cc([N+](=O)[O-])c1Oc1ccc(Cl)cc1Cl,3.2% (inactive)
22,CC1(C)CC(=O)C2=C(C1)OC1=C(C(=O)CC(C)(C)C1)C2c1cn(Cc2ccc(Cl)cc2Cl)nc1-c1ccccc1,-0.5% (inactive)
23,CSC(=Nc1ccccc1F)Nc1ccccc1F,-2.5% (inactive)

row,SMILES,inhibition
1,O=C1C(Nc2ccc(O)cc2)=C(n2nnc3ccccc32)C(=O)c2ccccc21,-0.3% (inactive)
2,O=c1oc(Nc2ccc(C(F)(F)F)cc2)nc2ccccc12,0.2% (inactive)
3,CCOCCOC(=O)C1=C(C)NC2=C(C(=O)CC(c3ccccc3)C2)C1c1cc2c(cc1Br)OCO2 (configuration not stated),-2.9% (inactive)
4,CSc1ncc(Br)c(C(=O)O)n1,-4.9% (inactive)
5,O=C1CSC(=S)N1c1ccc(Oc2ccc(Cl)cc2)cc1,-2.4% (inactive)
6,c1ccc(NC2CCCCC2)cc1,-1.2% (inactive)
7,Cc1nnc(SCc2ccc(C#N)cc2)s1,0.7% (inactive)
8,CCOC(=O)c1ccc(NC(=O)CC2C(=O)N(c3ccc(F)cc3)C(=O)N2Cc2cccs2)cc1 (configuration not stated),-1.9% (inactive)
9,O=C(NC1CCCCNC1=O)c1ccc(N2CCOCC2)nc1 (configuration not stated),-0.3% (inactive)
10,O=c1[nH]c(O)c(C=NCCCn2ccnc2)c(=O)[nH]1,5.6% (inactive)
11,O=C(COc1ccc(C2Nc3cccc4cccc(c34)N2)cc1)Nc1ccccc1,1.95% (inactive)
12,CSc1n[nH]c(-c2ccc(Cl)cc2)c1C#N,-2.1% (inactive)
13,CCc1cccc(CC)c1N1C(=O)C(C)=C(C)C1=O,-0.9% (inactive)
14,COc1ccc2[nH]c(=O)c(CN(Cc3ccc(C)cc3)C(C)=O)cc2c1,3.85% (inactive)
15,Cc1ccc2c(c1)c1c(n2CC(O)CNCc2ccccc2)CCCC1 (configuration not stated),-1.7% (inactive)
16,CC1CCCCN1C(=O)c1ccccc1F (configuration not stated),-1.4% (inactive)
17,CN(C(=O)CSc1nncc(=O)[nH]1)c1ccccc1,-1.65% (inactive)
18,CC(=O)Oc1ccc(C2NC(C(=O)O)CS2)cc1 (configuration not stated),-3.3% (inactive)
19,COc1ccc(-c2ccc(/C=c3\sc4nc5cc(C)c(C)cc5n4c3=O)o2)c([N+](=O)[O-])c1,0.8% (inactive)
20,COCCn1c(N)cc(=O)[nH]c1=S,0.65% (inactive)
21,COc1ccc(O)c(/C=N/NC(=O)c2ccn(Cc3ccc(Cl)cc3)n2)c1,2.4% (inactive)
22,O=C(O)C1=Cc2sc3c(c2CS1)CCCC3,72.7% (active)
23,COc1ccccc1C=NC12CN3CN(CN(C3)C1)C2,2.95% (inactive)

row,SMILES,inhibition
1,O=C(Nc1cccc2ccccc12)NC1CC1,1.3% (inactive)
2,CSc1noc(-c2ccc(C(C)(C)C)cc2)c1C#N,4.25% (inactive)
3,CCCCn1c(SCC(=O)N(C(C)C)C(C)C)nc2c1c(=O)n(C)c(=O)n2C,0.4% (inactive)
4,COc1cccc2c1NC(c1cccc(Cl)c1Cl)C1CC=CC21 (configuration not stated),-1.1% (inactive)
5,COc1cc(C=Nc2ccc3[nH]c(=O)[nH]c3c2)ccc1OC(C)=O,0.05% (inactive)
6,O=C(O)CCc1nn2c(=O)c3ccccc3nc2s1,-0.2% (inactive)
7,CS(=O)(=O)c1nc2ccccc2[nH]1,-4.3% (inactive)
8,O=C(c1ccc(F)cc1)c1c[nH]c(C(=O)NCc2ccc(F)cc2)c1,-2.05% (inactive)
9,CCSc1nnc2c(n1)OC(c1cccc(OC)c1)Nc1ccccc1-2 (configuration not stated),-1.3% (inactive)
10,O=S(=O)(c1ccc(Br)s1)N1CCCC1,2.65% (inactive)
11,C=CCNC(=O)c1cc(Br)cs1,0.6% (inactive)
12,CCC(=O)Nc1cc(NC(=O)c2ccco2)ccc1C,-1.65% (inactive)
13,C=CCC1NC(C)(C)Cc2ccccc21 (configuration not stated),-0.25% (inactive)
14,CCOc1cc2c(cc1/C=C(\C#N)c1ccc(C(F)(F)F)cc1)OCO2,1.15% (inactive)
15,CCn1cc(S(=O)(=O)Nc2cc(C)on2)cn1,-2.15% (inactive)
16,COc1ccc(N=Cc2nc(-c3ccccc3Br)oc2O)c([N+](=O)[O-])c1,4.2% (inactive)
17,Cc1ccc(-c2nn(CCC(=O)NCCN3CCOCC3)c(=O)c3ccccc23)cc1,0.2% (inactive)
18,FC(F)(F)c1cccc(CSc2ncn[nH]2)c1,-0.7% (inactive)
19,O=C(c1cc(-c2ccccc2)c(C(F)(F)F)s1)N1CCCC1,-2.9% (inactive)
20,CC(C)=CC(=O)Nc1nc2ccc(C)cc2s1,5.35% (inactive)
21,COc1cccc(C(=O)Nc2ccccc2Cl)c1,-5.8% (inactive)
